Assay results reported in PubChem BioAssay (NCI).
This is part of a sample that, as a whole, favours compounds with a hit. Of some 79,000 tested, about 15% had one in any assay. Active and inactive are the calls of the source. Rule as the data show it: active = growth inhibition above about 70%; inactive = the rest.

Assay: NCI Yeast Anticancer Drug Screen. Data for the mec2-1 strain (AID 157)
Details: S. cerevisiae mec2-1 strain, at 50.0 µM (retest, dose inferred, filed as 5.0), active compounds read high
Method in brief: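 Vehicle-treated cultures served as reference for growth inhibition of compound-exposed mec2-1 yeast.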

Structure (SMILES) | growth inhibition
CC(=O)Sc1ccc(Br)cc1 | 52% (inactive)
CC(C)OCc1cccc2ccnc(COC(C)C)c12 | 14% (inactive)
Nc1ccc2c(c1)C(=O)c1ccccc1-2 | 15% (inactive)
O=C1Nc2ccc([N+](=O)[O-])c3c([N+](=O)[O-])ccc1c23 | 81% (active)
Cc1ccc(NC(=O)Oc2ccc(C(C)(C)C)cc2Br)cc1NC(=O)Oc1ccc(C(C)(C)C)cc1Br | 13% (inactive)
O=C1C(Cl)=C(Nc2ccc(S(=O)(=O)O)cc2)C(=O)c2ccccc21 | 100% (active)
N/C(=N\OC(=O)Nc1ccccc1)c1ccccc1 | 40% (inactive)
O=C1c2ccccc2C(=O)c2cc(N3C(=O)C=CC3=O)ccc21 | 89% (active)
CCCCN=C(c1ccc(O)cc1)c1ccc(OC)cc1O | 15% (inactive)
Cc1ccc(S(=O)(=O)c2cc(O)c(O)c3ccc(Br)cc23)cc1 | 98% (active)
CC(C)(C)NC(=S)N/N=C/c1cc(Cl)cc(Cl)c1O | 84% (active)
Oc1ccc2c(c1)OCC1c3ccccc3OC21 (centres undefined) | 78% (active)
OCCSC(=S)Nc1ccc(Cl)c(Cl)c1 | 100% (active)
CCCC[N-]CC(O)C[NH-].O=C(O)CC(=O)O.[Pt+2] (centres undefined) | -23% (inactive)
N=C(N)c1cccc(-c2ccc(-c3ccccc3)o2)c1 | 72% (active)
C#CC(CC(C)C)(CC(C)C)OC(=O)Nc1ccccc1 | 97% (active)
CCCCOc1ccc(-c2c(COC(=O)NC)c(COC(=O)NC)c(C)n2C)cc1 | 97% (active)
O=C(Nc1cccc2ccccc12)OCCCCCCl | 96% (active)
C=CCOc1ccc(/C=N/NC(N)=S)cc1 | 81% (active)
